The target of assay [1] is Progesterone receptor (Homo sapiens) (UniProt P06401). The experiment in a line: qHTS assay to identify small molecule agonists of the progesterone receptor (PR) signaling pathway (AID 1346784; calls by dose curve; further: nearly all actives have a fitted effect of over 30% in size). The method, boiled down: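 Seed PR-UAS-bla HEK 293T cells (2% charcoal-stripped FBS), incubate 6 hr at 37C; add compounds in DMSO, 16 hr at 37C; add LiveBLAzer B/G substrate, 2 hr RT; read fluorescence intensity.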
(In general: Quantitative high-throughput screening tests each substance at several concentrations.)

Assay [2] in a line: qHTS assay to identify small molecule agonists of the TGF-beta/Smad signaling pathway - cell viability counter screen (AID 1346829). Further: top concentration of the series differs between compounds; nearly all actives have a fitted effect of over 45% in size. The method, boiled down:
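In parallel with the Smad reporter read, viability of HEK 293T cells stably carrying SBE-bla is quantified by ATP luminescence following 5 hr compound treatment.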

The nature of assay [3]: qHTS assay to identify small molecule agonists of the TGF-beta/Smad signaling pathway (AID 1346859; active means well fitted activation curve with a large enough effect in the signal ratio in the repeat runs, not every such curve was filed as active; the % refers to the signal ratio; further: series mostly up to about 77 µM). The method in brief:
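Beta-lactamase reporter activity downstream of Smad binding elements was measured in stably transfected HEK 293T cells; compounds were incubated for 5 hr, substrate for 2 hr at room temperature.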

In assay [4] the target is Thyrotropin-releasing hormone receptor (Homo sapiens) (UniProt P34981). The experiment in a line: qHTS assay to identify small molecule antagonists of the thyrotropin-releasing hormone receptor (TRHR) signaling pathway (AID 1346877; active means well fitted inhibition curve with a large enough effect in the repeat runs, not every such curve was filed as active; further: series mostly up to about 51 µM). The method, boiled down: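 TRHR-expressing HEK293 cells loaded with calcium dye for 2 h at 37 C; compounds pre-incubated 5 min at room temperature before TRH challenge at 1 nM final. Intracellular calcium fluorescence read kinetically for 3 min; 15 concentrations in triplicate.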

Assay [5] has the same target. The experiment in a line: qHTS assay to identify small molecule agonists of the thyrotropin-releasing hormone receptor (TRHR) signaling pathway (AID 1346891; calls by dose curve; further: series mostly up to about 58 µM). The method in brief: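 Overnight-plated (18 h, 37 °C, 5% CO2) TRHR-Hek293 cells; 2 h calcium dye at 37 °C; compound in DMSO; 3-min kinetic fluorescence read.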
The nature of assay [6]: Caspase-3/7 induction in HepG2 cells by small molecules, qHTS assay (AID 1346978). Further: nearly all actives have a fitted effect of over 15% in size. The method, boiled down: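 Wild-type HepG2 cells (2,000/well) were settled 5 h at 37 C, 5% CO2, then exposed to compounds in DMSO for 17 h. Caspase-3/7 activity was read by luminescence 30 min after adding Caspase-Glo 3/7 reagent at room temperature.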
Assay [7] addresses Nuclear receptor subfamily 1 group I member 2 (Homo sapiens) (UniProt O75469). The experiment in a line: Human pregnane X receptor (PXR) small molecule agonists, qHTS assay (AID 1346982). Further: nearly all actives have a fitted effect of over 35% in size. Further: potency means the concentration at half of the fitted maximal effect. The method, boiled down:
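PXR-Luc HepG2 reporter cells (CYP3A4-driven luciferase) in 5% charcoal-stripped FBS medium, plated 5 h before compound addition, then treated 24 h at 37C. Luciferase read by ONE-Glo luminescence after 30 min at room temperature.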

The target of assay [8] is Cytochrome P450 2D6 (Homo sapiens) (UniProt P10635). Briefly: Cytochrome P450 Family 2 Subfamily D Member 6 (CYP2D6) small molecule antagonists: luciferase reporter qHTS assay (AID 1671196). Further: nearly all actives have a fitted effect of over 50% in size. Further: potency means the concentration at half of the fitted maximal effect. The method, boiled down:
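Cell-free P450-Glo system: CYP2D6 with proluciferin substrate was pre-incubated with compound for 10 min, then reacted with NADPH regeneration for 1 h at room temperature. Luciferin product was detected after 20 min, and data were reported as relative luminescence units.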
For orientation: Reporter assays use an easily measured gene product as a stand-in for the process of interest.

Assay [9] addresses Cytochrome P450 2C19 (Homo sapiens) (UniProt P33261). Briefly: Cytochrome P450 Family 2 Subfamily C Member 19 (CYP2C19) small molecule antagonists: luciferase reporter qHTS assay (AID 1671197). Further: nearly all actives have a fitted effect of over 65% in size. Further: potency means the concentration at half of the fitted maximal effect. The method in brief: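 Compounds were tested on CYP2C19 activity via proluciferin conversion to luciferin. The 37C, 1 h reaction followed NADPH addition; detection reagent stopped it.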

The target in assay [10] is Progesterone receptor (Homo sapiens) (UniProt P06401). Briefly: qHTS assay to identify small molecule antagonists of the progesterone receptor (PR) signaling pathway (AID 1346795; active means well fitted inhibition curve with a large enough effect in the signal ratio in the repeat runs, not every such curve was filed as active; the % refers to the signal ratio; further: potency means the concentration at half of the fitted maximal effect). The method, boiled down:
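Screening used a GripTite HEK293T line with PR-responsive UAS-beta-lactamase. Cells were challenged with compound in the presence of 1 nM R5020 final for 16 hr at 37C; B/G FRET substrate, 2 hr room temperature, fluorescence.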

Assay [11] is described as follows: qHTS assay to identify small molecule antagonists of the progesterone receptor (PR) signaling pathway - cell viability counter screen (AID 1346798). Further: nearly all actives have a fitted effect of over 50% in size. Further: potency means the concentration at half of the fitted maximal effect. The method, boiled down: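 Measures cytotoxicity in parallel with the PR antagonist reporter read: HEK293T PR-UAS-bla cells get compound and R5020 for 16 hr, and remaining viable cells are quantified by CellTiter-Glo luminescence.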

A short description of assay [12]: qHTS assay to identify small molecule agonists of the progesterone receptor (PR) signaling pathway - cell viability counter screen (AID 1346799; calls by dose curve; further: nearly all actives have a fitted effect of over 45% in size; further: potency means the concentration at half of the fitted maximal effect). The method in brief:
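Using the same plates as the PR reporter screen, HEK293T PR-UAS-bla cells received compounds for 16 hr at 37C and were then lysed with CellTiter-Glo; luminescence was read 30 min later at room temperature.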

Assay [13] is described as follows: qHTS assay to identify small molecule antagonists of the TGF-beta/Smad signaling pathway - cell viability counter screen (AID 1346824). Further: nearly all actives have a fitted effect of over 50% in size. The method, boiled down: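 SBE-bla HEK 293T cells were plated overnight at 37 C, then given compounds in DMSO plus TGF-beta1 (added as 0.25 ng/mL solution) for 5 hr. After the bla read, CellTiter-Glo was added to the same wells and luminescence read after 30 min at room temperature.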

The nature of assay [14]: Human pregnane X receptor (PXR) small molecule agonists, qHTS cell viability counter screen (AID 1346977). Further: nearly all actives have a fitted effect of over 50% in size. Further: potency means the concentration at half of the fitted maximal effect. The method, boiled down:
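After a 5hr pre-incubation, PXR-Luc HepG2 cells received compounds plus positive control in DMSO and were kept 24hr at 37C. Cell viability was quantified by fluorescence from CellTiter-Fluor added for the final hour.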

The nature of assay [15]: Caspase-3/7 induction in CHO-K1 cells by small molecules, qHTS cell viability counter screen (AID 1346979). Further: nearly all actives have a fitted effect of over 35% in size. Further: potency means the concentration at half of the fitted maximal effect. The method in brief: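 Multiplexed with Caspase-Glo 3/7 in CHO-K1 cells, this counter screen added CellTiter-Fluor after 16hr of compound exposure and recorded fluorescence 1hr later.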
Assay [16] in a line: Caspase-3/7 induction in CHO-K1 cells by small molecules, qHTS assay (AID 1346980). Further: nearly all actives have a fitted effect of over 15% in size. The method, boiled down: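 Wild-type cells were seeded at 1,500 per well and settled 5 hr at 37 C, 5% CO2, then exposed to DMSO-dissolved compounds for 17 hr. Caspase-Glo 3/7 reagent was added, and luminescence was read after 30min at room temperature.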
The nature of assay [17]: Caspase-3/7 induction in HepG2 cells by small molecules, qHTS cell viability counter screen (AID 1346981). Further: series mostly up to about 92 µM; nearly all actives have a fitted effect of over 30% in size. The method, boiled down:
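Wild-type HepG2 cells, 2,000/well, settled 5 hr at 37 C, 5% CO2 before compound addition. Viability read by CellTiter-Fluor fluorescence, reagent added after 16 hr compound exposure, then 1 hr at 37C, in the same wells as the caspase read.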

The results in this text go back to PubChem BioAssay (Tox21).

Values joined by “and” are separate entries in the source; they are usually repeats but may differ in a detail not shown here. Equal values may be shown once. Inconclusive results are not listed. Active and inactive are the calls of the source. Unless noted, the call rests on the fitted dose curve; in most records, active means well fitted curve in the direction sought with a large enough effect in the repeat runs; inconclusive means weak or mixed curves; inactive means no such curve, though single readings can be large; an effect the other way counts as inactive or inconclusive.

Cytochrome P450 2D6 (Homo sapiens), sequence (P10635 whole entry, looked up): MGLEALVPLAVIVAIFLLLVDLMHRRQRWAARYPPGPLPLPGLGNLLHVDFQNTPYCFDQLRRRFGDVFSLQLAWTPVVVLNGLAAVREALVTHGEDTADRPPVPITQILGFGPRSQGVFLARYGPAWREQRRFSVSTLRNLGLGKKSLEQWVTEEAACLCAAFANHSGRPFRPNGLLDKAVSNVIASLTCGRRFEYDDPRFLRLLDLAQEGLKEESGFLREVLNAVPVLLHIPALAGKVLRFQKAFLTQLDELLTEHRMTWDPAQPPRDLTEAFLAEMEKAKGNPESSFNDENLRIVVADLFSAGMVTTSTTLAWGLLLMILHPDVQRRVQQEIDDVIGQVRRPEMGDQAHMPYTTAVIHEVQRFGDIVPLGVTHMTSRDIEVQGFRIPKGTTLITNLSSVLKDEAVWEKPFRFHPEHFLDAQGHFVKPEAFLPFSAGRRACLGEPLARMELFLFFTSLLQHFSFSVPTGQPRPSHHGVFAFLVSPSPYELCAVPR
Thyrotropin-releasing hormone receptor (Homo sapiens), sequence (P34981 whole entry, looked up): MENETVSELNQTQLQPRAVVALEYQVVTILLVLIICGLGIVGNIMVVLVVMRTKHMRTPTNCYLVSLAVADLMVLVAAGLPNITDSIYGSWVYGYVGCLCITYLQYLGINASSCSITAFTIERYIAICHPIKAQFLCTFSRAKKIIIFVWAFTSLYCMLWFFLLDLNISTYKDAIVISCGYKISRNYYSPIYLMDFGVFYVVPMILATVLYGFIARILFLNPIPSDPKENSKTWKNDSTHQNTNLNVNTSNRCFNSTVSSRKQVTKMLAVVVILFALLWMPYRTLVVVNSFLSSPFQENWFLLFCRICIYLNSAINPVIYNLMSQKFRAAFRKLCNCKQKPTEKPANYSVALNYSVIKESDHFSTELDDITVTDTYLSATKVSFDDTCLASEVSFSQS
Cytochrome P450 2C19 (Homo sapiens), sequence (P33261 whole entry, looked up): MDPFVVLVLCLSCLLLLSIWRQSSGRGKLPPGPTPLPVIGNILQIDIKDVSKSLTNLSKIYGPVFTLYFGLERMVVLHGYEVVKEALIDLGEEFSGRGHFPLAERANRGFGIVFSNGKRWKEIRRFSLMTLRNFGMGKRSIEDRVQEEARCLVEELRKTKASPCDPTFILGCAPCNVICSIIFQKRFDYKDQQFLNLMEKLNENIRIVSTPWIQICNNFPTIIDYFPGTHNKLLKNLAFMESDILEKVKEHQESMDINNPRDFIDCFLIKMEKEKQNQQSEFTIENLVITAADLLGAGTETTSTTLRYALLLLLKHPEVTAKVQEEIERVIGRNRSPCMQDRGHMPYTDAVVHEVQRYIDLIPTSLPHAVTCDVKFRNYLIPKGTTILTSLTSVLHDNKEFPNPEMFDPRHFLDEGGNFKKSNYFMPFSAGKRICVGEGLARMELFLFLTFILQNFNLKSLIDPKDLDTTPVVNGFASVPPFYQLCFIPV
Nuclear receptor subfamily 1 group I member 2 (Homo sapiens), sequence (O75469 whole entry, looked up): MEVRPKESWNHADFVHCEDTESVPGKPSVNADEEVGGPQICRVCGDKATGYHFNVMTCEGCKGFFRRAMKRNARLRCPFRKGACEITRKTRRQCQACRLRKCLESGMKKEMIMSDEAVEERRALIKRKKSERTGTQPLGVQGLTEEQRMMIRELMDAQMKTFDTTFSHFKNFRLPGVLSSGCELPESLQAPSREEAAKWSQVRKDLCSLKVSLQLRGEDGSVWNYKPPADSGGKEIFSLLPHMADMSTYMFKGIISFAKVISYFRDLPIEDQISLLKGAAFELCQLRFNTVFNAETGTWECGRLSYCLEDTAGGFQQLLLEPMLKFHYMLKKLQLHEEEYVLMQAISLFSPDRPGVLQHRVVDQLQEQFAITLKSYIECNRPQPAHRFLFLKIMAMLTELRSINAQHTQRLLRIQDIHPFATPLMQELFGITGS
Progesterone receptor (Homo sapiens), sequence (P06401 whole entry, looked up): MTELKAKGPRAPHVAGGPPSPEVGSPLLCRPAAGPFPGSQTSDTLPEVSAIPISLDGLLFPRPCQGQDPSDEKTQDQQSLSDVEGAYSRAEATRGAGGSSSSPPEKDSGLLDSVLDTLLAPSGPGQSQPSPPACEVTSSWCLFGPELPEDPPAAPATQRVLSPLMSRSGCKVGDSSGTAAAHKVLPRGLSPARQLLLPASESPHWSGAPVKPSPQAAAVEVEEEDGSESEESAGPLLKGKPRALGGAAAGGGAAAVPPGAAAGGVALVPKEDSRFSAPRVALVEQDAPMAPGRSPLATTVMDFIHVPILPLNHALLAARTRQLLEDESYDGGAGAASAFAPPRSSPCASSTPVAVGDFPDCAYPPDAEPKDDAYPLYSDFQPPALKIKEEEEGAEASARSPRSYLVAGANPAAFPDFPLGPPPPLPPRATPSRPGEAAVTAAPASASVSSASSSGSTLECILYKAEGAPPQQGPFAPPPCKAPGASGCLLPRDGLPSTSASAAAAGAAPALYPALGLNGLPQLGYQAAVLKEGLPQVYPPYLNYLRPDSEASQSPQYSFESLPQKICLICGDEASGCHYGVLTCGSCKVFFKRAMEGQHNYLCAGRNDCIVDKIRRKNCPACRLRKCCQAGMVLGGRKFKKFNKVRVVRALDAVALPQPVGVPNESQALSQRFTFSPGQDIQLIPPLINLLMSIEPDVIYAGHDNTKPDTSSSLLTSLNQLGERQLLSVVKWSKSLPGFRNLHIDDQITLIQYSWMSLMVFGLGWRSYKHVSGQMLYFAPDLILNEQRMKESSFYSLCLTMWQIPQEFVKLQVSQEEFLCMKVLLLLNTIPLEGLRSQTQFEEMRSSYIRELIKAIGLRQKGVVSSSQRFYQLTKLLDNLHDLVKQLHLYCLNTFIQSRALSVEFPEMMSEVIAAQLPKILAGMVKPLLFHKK

As for `CC(C)OC(=O)c1cc(C(=O)OC(C)C)cc([N+](=O)[O-])c1`, in [1], the call was inactive. Moreover, the Potency entry in assay [2], in [3], in assay [4], in assay [5] and in assay [6] was “inactive” throughout. For the same compound, the Potency in [7] was 19.8 µM (active); in assay [8] it was 6.87 µM (active); in [9] it was 0.0816 µM (active).

For the compound `CCCCCCCC/C=C\CCCCCCCC(=O)N(C)CC(=O)O`, the Potency in assay [10] is 24.3 µM (active); in assay [11], 68.6 µM (active); in assay [12], 68.6 µM (active); in assay [15], 68.6 µM (active). For the same compound, the Potency entry in assay [13], in assay [2], in [3], in assay [4], in assay [5] and in assay [14] was “inactive” each time. For the same compound, the Potency result in assay [6], in assay [16], in assay [17], in assay [7], in assay [8] and in [9] was “inactive” throughout.

Consider `Clc1ccc(C(Cn2ccnc2)OCc2c(Cl)cccc2Cl)c(Cl)c1` (stereo not drawn), for which the Potency was 4.22 µM (active) in assay [10]; 5.96 µM (active) in assay [11]; 5.96 µM (active) in assay [12]; 23.7 µM (active) in assay [14]; 21.1 µM (active) in assay [15]. Also, the Potency result in [13], in assay [2], in [3], in assay [6] and in assay [16] was “inactive” in each case.

For the compound `CCCCCCCCCCCC(=O)N(CC)CC`, in assay [1], the call was inactive. The Potency entry in assay [12], in assay [13], in assay [2], in [3], in assay [4] and in assay [5] was “inactive” each time. Moreover, the Potency result in assay [14], in assay [6], in assay [15], in assay [16], in assay [17] and in assay [8] was “inactive” in each case. Besides, the Potency in assay [7] is 21.7 µM (active).

Take `c1ccc(Nc2cccc3ccccc23)cc1`: the Potency was 13.9 µM (active) in assay [10]; 61.9 µM (active) in assay [15]; 61.9 µM (active) and 30.6 µM (active) in assay [7]; 32.1 µM (active) in [8]. For the same compound, the Potency entry in [11], in assay [12], in assay [2], in assay [3], in assay [4] and in assay [5] was “inactive” each time. Moreover, the Potency result in [6], in assay [16] and in assay [17] was “inactive” each time.

For the compound `CCC(=O)OCCc1ccccc1`, in assay [1], the outcome was inactive. Further, the Potency entry in assay [11], in [12], in assay [2], in assay [3], in assay [4] and in assay [5] was “inactive” each time. For the same compound, the Potency entry in assay [14], in assay [6], in assay [16], in assay [7], in assay [8] and in [9] was “inactive” each time.

As to `C[C@@H]1CC[C@H]2C(C)(C)[C@H]3C[C@@]12CC[C@@]3(C)O`, in assay [1], the result was inactive. For the same compound, the Potency result in assay [11], in [12], in [2], in assay [3], in assay [14] and in assay [17] was “inactive” throughout. Also, the Potency result in assay [7] is “inactive”.
